The record followed here is PubChem BioAssay (Tox21).

Several values for one entry are separate records, joined by “and”; a condition that tells them apart may be missing. Identical values can stand only once. Inconclusive results are not listed. Activity calls are given as the source filed them. The call rests on the fitted dose curve; in most records, active means well fitted cell-killing curve with a large enough effect in the repeat runs; inconclusive means weak or mixed curves, or effect the other way; inactive means no such curve, though single readings can be large or run the other way.
On the % scale 0 is the no-effect control and ±100 the full control effect; potency means the concentration at half of the fitted maximal effect.

The assay in a line: qHTS assay to identify small molecule antagonists of the progesterone receptor (PR) signaling pathway - cell viability counter screen (AID 1346798). Further: nearly all actives have a fitted effect of over 50% in size. The settings on record: PR-UAS-bla HEK293T viability, CellTiter-Glo luminescence, 16 h; series mostly up to 92.4 µM; activity change, negative = cytotoxicity: at the top concentration. An outline of the steps: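 PR-UAS-bla HEK293T cells in medium with 2% charcoal-stripped FBS were treated with compounds plus R5020 for 16 hr at 37C. Cell viability was then read by CellTiter-Glo luminescence after 30 min at room temperature in the same wells.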
Regarding `Nc1cc(Cl)c([N+](=O)[O-])cc1O`, the “activity change, negative = cytotoxicity” value is 4.55% (inactive).

For the compound `CCC1(c2cnc[nH]2)Cc2ccccc2C1`, the “activity change, negative = cytotoxicity” value was 19.3% [at 42.5 µM] (inactive).

As to `C1CC(COCC2CO2)CCC1COCC1CO1` (stereo unspecified), the “activity change, negative = cytotoxicity” value is 13.3% (inactive).

In the case of `C=CC(C)C#N` (stereo unspecified), the “activity change, negative = cytotoxicity” value is -4.13% (inactive).

Turning to `O=C1C=CC(=O)N1c1ccccc1`, the Potency is 68.6 µM (active).

Consider `CC(C)N=C(N)/N=C(\N)Nc1ccc(Cl)cc1`, for which the “activity change, negative = cytotoxicity” value was 0.262% [at 42.5 µM] (inactive).

Turning to `Clc1ccccc1CN1CCc2sccc2C1`, the “activity change, negative = cytotoxicity” value is -29.2% [at 42.5 µM] (inactive).

As to `CC1CCCCN1CCCOC(=O)c1ccc(OC2CCCCC2)cc1` (stereo unspecified), the “activity change, negative = cytotoxicity” value is 9.31% [at 42.5 µM] (inactive).

Consider `CCC(C)c1cc([N+](=O)[O-])cc([N+](=O)[O-])c1OC(=O)OC(C)C` (stereo unspecified), for which the “activity change, negative = cytotoxicity” value is -5.29% (inactive).

For `COc1cccc(CCc2ccccc2OCC(CN(C)C)OC(=O)CCC(=O)O)c1` (stereo unspecified), the Potency is 13.3 µM (active).

For `O=C1c2c(O)ccc([N+](=O)[O-])c2C(=O)c2c([N+](=O)[O-])ccc(O)c21`, the Potency is 24.1 µM (active).

With `CC(CN(C)C)CN1c2ccccc2CCc2ccccc21` (stereo unspecified), the Potency is 21.1 µM (active).

For the compound `C=C(c1ccc(C(=O)O)cc1)c1cc2c(cc1C)C(C)(C)CCC2(C)C`, the Potency was 54.5 µM (active).

Take `C[C@H]1O[C@@H](O[C@H]2[C@@H](O)C[C@H](O[C@H]3[C@@H](O)C[C@H](O[C@H]4CC[C@@]5(C)[C@H](CC[C@@H]6[C@@H]5C[C@@H](O)[C@]5(C)[C@@H](C7=CC(=O)OC7)CC[C@]65O)C4)O[C@@H]3C)O[C@@H]2C)C[C@H](O)[C@@H]1O`: the Potency was 86.4 nM (active) and 121 nM (active).

With `C=CC(=C)CCC=C(C)C`, the Potency is 54.5 µM (active).

As for `Cc1c(-c2ccc(O)cc2)n(Cc2ccc(OCCN3CCCCCC3)cc2)c2ccc(O)cc12`, the Potency was 33.5 µM (active).
